Data published in PubChem BioAssay (NCI).
The panel holds about 79,000 compounds, 15% with a hit somewhere; the sample as a whole holds those more often. A number with no mark means an inactive call. Calls of active or inactive are those of the source. No stated cut-off is given here; in the data, active means growth inhibition above about 70%; inactive means the rest.

What was measured:
[1] = NCI Yeast Anticancer Drug Screen. Data for the rad50 strain (AID 155);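 further: 0% = growth of vehicle-only cultures of the same strain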; conditions: S. cerevisiae rad50 strain growth inhibition; at 50.0 µM; stronger effect = higher value
Method in brief: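 Genetically altered yeast (DNA repair pathway); compound treatment; growth inhibition vs vehicle ctrl.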

[2] = NCI Yeast Anticancer Drug Screen. Data for the mec2-1 strain (AID 157); conditions: S. cerevisiae mec2-1 strain, at 50.0 µM, stronger effect = higher value
Method in brief: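 Each compound was tested on mec2-1 yeast, a strain altered in DNA damage repair or cell cycle control. Growth inhibition is reported relative to vehicle.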

[3] = NCI Yeast Anticancer Drug Screen. Data for the sgs1 mgt1 strain (AID 161);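 further: 0% = growth of cultures given vehicle only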; conditions: S. cerevisiae sgs1 mgt1 strain, at 50.0 µM, stronger effect = higher value
Method in brief: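 Inhibition of yeast growth, normalised to vehicle-treated controls, is reported for a strain bearing genetic alterations in DNA damage repair.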

[4] = NCI Yeast Anticancer Drug Screen. Data for the cln2 rad14 strain (AID 165);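 further: 0% = growth equal to vehicle treated cultures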; conditions: S. cerevisiae cln2 rad14 strain, at 50.0 µM, stronger effect = higher value
Method in brief: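 Test compounds were added to cln2 rad14 yeast cultures; inhibition of growth was then determined by comparison with vehicle treatment.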

[5] = NCI Yeast Anticancer Drug Screen. Data for the bub3 strain (AID 167); conditions: S. cerevisiae bub3 mutant strain, at 50.0 µM, stronger effect = higher value
Method in brief: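 Yeast carrying a defined mutation is treated with each compound, and growth is compared with that of vehicle-exposed cells to give inhibition.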

[6] = NCI Yeast Anticancer Drug Screen. Data for the mlh1 rad18 strain (AID 175); conditions: S. cerevisiae mlh1 rad18 strain growth inhibition; at 50.0 µM; stronger effect = higher value
Method in brief: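 Inhibition values reflect reduced growth of mutant yeast versus vehicle-treated controls following compound exposure; the mutations affect DNA damage repair.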

SMILES | growth inhibition [1] | growth inhibition [2] | growth inhibition [3] | growth inhibition [4] | growth inhibition [5] | growth inhibition [6]
O=[N+]([O-])c1ccc(OS(=O)(=O)O)cc1 | 17.8% | 4.45% | 20.5% | -9.85% | -4.1% | 8.55%
COC(=O)c1ccccc1CC1Cc2cc3c(cc2C1)CCC3 | 20.5% | 7.1% | -0.7% | 12.9% | 4.3% | 5.45%
O=C1CCCCCCCCCCOCCCCO1 | -2.4% | 2.9% | 14.8% | 24.1% | 27.7% | -13.4%
O=S(=O)(/N=C(Cl)/C(Cl)=N/S(=O)(=O)c1ccccc1)c1ccccc1 | 15.3% | -1.65% | 22.7% | -9.9% | -0.1% | 5.3%
O=S(=O)(Cl)c1cccc2cc3ccccc3cc12 | 0.6% | -10.1% | 3.95% | -12.9% | 12.9% | -7.05%
CCC1=CCC(P(=O)(c2ccccc2)c2ccccc2)CC1C (stereo not drawn) | -28.8% | -16.4% | -0.15% | 12.6% | 0.15% | -19.8%
O=c1[nH][nH]c(=O)c2c1ccc1oc3ccccc3c12 | -13.8% | 0.55% | -20.7% | 28.2% | 2.55% | 4.4%
Cn1c(=O)c(C(c2ccccc2)c2c(O)c3ccccc3n(C)c2=O)c(O)c2ccccc21 | 12.1% | 6.5% | -19.2% | -34% | 2.8% | 15.8%
[Cl][Co][Cl].[NH-]CCC[NH-].[NH-]CCC[NH-] | 1.5% | 21.3% | 13.3% | 10.2% | -4.4% | 16.7%
c1ccc(-c2nc3ccccc3nc2-c2ccc(-c3ccc(-c4nc5ccccc5nc4-c4ccccc4)cc3)cc2)cc1 | 16.1% | 5.8% | -13.8% | 21.3% | -0.4% | 4.1%
c1ccc(-c2nsc3ccccc23)cc1 | 14.3% | -6.35% | -8.25% | -31.1% | -14.8% | 5.75%
c1ccc2c(c1)N=C(NNC1=Nc3ccccc3SC1)CS2 | 2.35% | -2.85% | 2.4% | -0.55% | 1.25% | 0.65%
O=C1Cc2c([nH]c3ccccc23)-c2cc(Br)ccc2N1 | 13.4% | 6.85% | -2% | 2.9% | 31.6% | 2.9%
c1ccc(-n2cccc2)cc1 | 7.4% | 7.05% | 9.25% | -30% | -3.7% | -11.6%
C#CC1(O)CCCCCCCCC2(CCCCCCCC1)OCCO2 | -10.7% | -10.8% | -18.2% | 13.7% | -5.85% | 1.25%
COC(=O)c1ccccc1NC(=O)c1cc(C(=O)O)c(C(=O)Nc2ccccc2C(=O)OC)cc1C(=O)O | 0.75% | 10.2% | 4.95% | 4.35% | -3.7% | 23.1%
NC(=S)/N=C/C1=C(O)CCCC1=O | 2.05% | 5.95% | 16.4% | 17% | 14% | 11.2%
CC1(C)C2CCC(CCOC(=O)COc3ccc(Cl)cc3Cl)C1C2 (stereo not drawn) | -13% | -5.45% | 1% | -34.8% | 5% | 29%
Nc1ncc(Cl)cn1 | 19.6% | -21.4% | 8% | -25.2% | -22.3% | -23.6%

SMILES | growth inhibition [1] | growth inhibition [2] | growth inhibition [3] | growth inhibition [4] | growth inhibition [5] | growth inhibition [6]
Oc1ccc2c(c1)OCC(O)(c1ccccc1O)C2 (stereo not drawn) | 23.8% | -1.95% | 6.3% | 7.95% | 23.2% | 15.3%
COC(=O)C1(C)C(=O)NC(=O)CC1C (stereo not drawn) | 9.65% | 0% | 1% | -30.5% | -2.5% | -3.2%
Cn1c(=O)c2c(nc(NCCO)n2Cc2ccccc2)n(C)c1=O | 20.1% | 9.95% | 7.2% | 18.3% | 8.45% | 31.2%
CC(=O)NC1CC(=O)N(c2ccccc2)C1=O (stereo not drawn) | 16.4% | 7.8% | 12.2% | 5.9% | -1.8% | -19.1%
O=[N+]([O-])c1ccc(N/N=C(\Cc2ccccc2)c2ccccc2)c([N+](=O)[O-])c1 | 6.8% | 2.25% | 6.2% | -20.3% | -5.75% | 2.3%
ClC1=C(Cl)C2(Cl)C3C(c4ccc(I)cc4C4C3C3(Cl)C(Cl)=C(Cl)C4(Cl)C3(Cl)Cl)C1(Cl)C2(Cl)Cl (stereo not drawn) | 14.6% | 15.4% | 8.8% | 14.1% | 20.6% | 16.9%
CC(=O)OC1CCC2(C)C(=CCC3C2CCC2(C)C3CC(Br)C2(O)C(C)=O)C1 (stereo not drawn) | 41.9% | 24.1% | 15% | 17.7% | 4.1% | 30.4%
CCCCCOC(=O)Nc1ccc(OCC)cc1 | -9.15% | -4.95% | -3.15% | -21.9% | -1.3% | -4.25%
CN1CCCCC1C[CH2][Sn]([c]1ccccc1)([c]1ccccc1)[c]1ccccc1 (stereo not drawn) | 99.6% (active) | 99.5% (active) | 99.7% (active) | 99.2% (active) | 99.2% (active) | 99.5% (active)
Nc1cc(=O)[nH]c(NCCCC(N)C(=O)O)n1 (stereo not drawn) | 5.95% | 8.8% | 6.55% | -15.7% | 0.85% | 8.9%
CC(=O)c1sc(-c2nc(C)c(C(=O)/C=C\c3ccc(/C=C\C(=O)c4sc(-c5nc(C)c(C(C)=O)s5)nc4C)cc3)s2)nc1C | -19.3% | -13.4% | -8.7% | -11.6% | 3.95% | -14.4%
COc1cc2c(cc1OCc1ccccc1)C(c1cc(OC)c(OC)c(OC)c1)=C1C(=O)OCC1C2 (stereo not drawn) | 9.4% | -1.1% | -16.4% | -7.2% | -1.25% | 1%
NC(=O)N/N=C/c1ccncc1 | -7.15% | 28.6% | -24.9% | -7.05% | 8.6% | 7.45%
CCNC(=O)C(CC)(CO)CO | -16.4% | -3.4% | -3.95% | 6.2% | 0.65% | 4.5%
CS(=O)(=O)OCC1C2CCC(CC2)C1COS(C)(=O)=O (stereo not drawn) | 4.5% | 17.3% | 10.2% | -15.8% | -13.2% | -11.5%
CC(C)(C)NC(=O)NCc1ccccc1Cl | 2.9% | -8.1% | -2.7% | -52.5% | -0.75% | -8.35%
COc1ccc(C(=O)C/C(=N\N(C(=O)c2ccc(OC)cc2)c2ccccc2)c2ccc(OC)cc2)cc1 | 13.6% | -24.8% | 9.9% | -21.1% | -9.85% | 6.5%
COC(=O)C1=C(C)NC(C)=C(C(=O)OC)C1c1ccc(NC(C)=O)cc1 | 4.7% | -3.7% | 13.3% | -6.25% | 5.25% | 10.9%
Cc1cc(O)oc(=O)c1 | -7.7% | -15.1% | -7.2% | -44.4% | 1.85% | -4.85%
